The record followed here is PMC11006913.

What all share (assay): PBM; 200 nM protein, PBS
Holding throughout (conditions): dsDNA, one strand shown

Experiment [1] addresses HOXC9 (Homo sapiens, UniProt P31274 178-260, K195R).
Experiment [2] deals with HOXC10 (Homo sapiens, UniProt Q9NYD6 254-340).
Experiment [3] deals with HOXC9 (Homo sapiens, UniProt P31274 178-260).
The target of experiment [4] is HOXC9 (Homo sapiens, UniProt P31274 178-260, R193K).
The target of experiment [5] is HOXC10 (Homo sapiens, UniProt Q9NYD6 254-340, K271E).
Sequence of HOXC10 (Homo sapiens, UniProt Q9NYD6 254-340, K271E) (Q9NYD6 254-340 K271E): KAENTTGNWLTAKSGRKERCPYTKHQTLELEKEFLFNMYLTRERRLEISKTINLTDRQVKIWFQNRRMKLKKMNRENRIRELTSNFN
Experiment [6] concerns the target HOXC9 (Homo sapiens, UniProt P31274 178-260, R222W).
For experiment [7], the target named is HOXA7 (Homo sapiens, UniProt P31268 116-202).
Sequence of HOXA7 (Homo sapiens, UniProt P31268 116-202) (P31268 116-202): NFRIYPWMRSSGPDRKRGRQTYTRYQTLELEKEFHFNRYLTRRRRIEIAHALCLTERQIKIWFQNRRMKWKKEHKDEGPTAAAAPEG
Experiment [8] has as its target ALX3 (Homo sapiens, UniProt O95076 139-225, N203Q).
Experiment [9] deals with ALX3 (Homo sapiens, UniProt O95076 139-225).
Sequence of ALX3 (Homo sapiens, UniProt O95076 139-225) (O95076 139-225): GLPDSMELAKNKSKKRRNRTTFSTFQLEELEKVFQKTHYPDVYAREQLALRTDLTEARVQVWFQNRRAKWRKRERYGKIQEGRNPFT
Experiment [10] addresses ALX3 (Homo sapiens, UniProt O95076 139-225, L168Q).
Experiment [11] concerns the target ALX3 (Homo sapiens, UniProt O95076 139-225, L168V).
Experiment [12] deals with HOXA7 (Homo sapiens, UniProt P31268 116-202, W177C).
Sequence of HOXA7 (Homo sapiens, UniProt P31268 116-202, W177C) (P31268 116-202 W177C): as the sequence (P31268 116-202) above, with W62C counted along it
Experiment [13] concerns the target ALX3 (Homo sapiens, UniProt O95076 139-225, N203S).
In experiment [14] the target is HOXA4 (Homo sapiens, UniProt Q00056 201-287, W262R).
Sequence of HOXA4 (Homo sapiens, UniProt Q00056 201-287, W262R) (Q00056 201-287 W262R): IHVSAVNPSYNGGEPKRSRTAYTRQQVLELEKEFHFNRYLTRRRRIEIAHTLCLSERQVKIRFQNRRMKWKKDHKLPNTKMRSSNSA
Experiment [15] concerns the target HOXA4 (Homo sapiens, UniProt Q00056 201-287).
The target of experiment [16] is HOXB6 (Homo sapiens, UniProt P17509 132-218).
Sequence of HOXB6 (Homo sapiens, UniProt P17509 132-218) (P17509 132-218): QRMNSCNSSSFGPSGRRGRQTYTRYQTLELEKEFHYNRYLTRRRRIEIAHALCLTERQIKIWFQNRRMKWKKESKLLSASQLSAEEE
Experiment [17] addresses ALX4 (Homo sapiens, UniProt Q9H161 200-286).
Experiment [18] concerns the target ALX4 (Homo sapiens, UniProt Q9H161 200-286, Q225E).
Experiment [19] has as its target ALX1 (Homo sapiens, UniProt Q15699 118-204, L144V).
For experiment [20], the target named is ALX1 (Homo sapiens, UniProt Q15699 118-204, L144R).
Sequence of ALX1 (Homo sapiens, UniProt Q15699 118-204, L144R) (Q15699 118-204 L144R): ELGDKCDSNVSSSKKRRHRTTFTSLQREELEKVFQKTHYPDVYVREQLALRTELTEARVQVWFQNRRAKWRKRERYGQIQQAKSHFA
Experiment [21] deals with ALX1 (Homo sapiens, UniProt Q15699 118-204).
Sequence of ALX1 (Homo sapiens, UniProt Q15699 118-204) (Q15699 118-204): as the sequence (Q15699 118-204 L144R) above, with R27L counted along it
In experiment [22] the target is MSX2 (Homo sapiens, UniProt P35548 130-214, R199I).
Sequence of MSX2 (Homo sapiens, UniProt P35548 130-214, R199I) (P35548 130-214 R199I): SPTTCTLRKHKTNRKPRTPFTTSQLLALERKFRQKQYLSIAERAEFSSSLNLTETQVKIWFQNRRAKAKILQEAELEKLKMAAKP
Experiment [23] concerns the target MSX2 (Homo sapiens, UniProt P35548 130-214).
Experiment [24] has as its target MSX2 (Homo sapiens, UniProt P35548 130-214, F161Y).
The target of a further experiment is T1, NKX2-6 (Homo sapiens, UniProt A6NCS4 118-204, R150C).
T1 sequence: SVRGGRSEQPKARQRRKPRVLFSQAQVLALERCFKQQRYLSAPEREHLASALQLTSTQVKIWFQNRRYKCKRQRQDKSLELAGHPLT

The target in experiment [25] is HOXD13 (Homo sapiens, UniProt P35453 263-343, T313R).
Sequence of HOXD13 (Homo sapiens, UniProt P35453 263-343, T313R) (P35453 263-343 T313R): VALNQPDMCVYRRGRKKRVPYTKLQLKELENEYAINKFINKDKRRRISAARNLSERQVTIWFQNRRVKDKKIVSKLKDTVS
The target of experiment [26] is HOXD13 (Homo sapiens, UniProt P35453 263-343).
Sequence of HOXD13 (Homo sapiens, UniProt P35453 263-343) (P35453 263-343): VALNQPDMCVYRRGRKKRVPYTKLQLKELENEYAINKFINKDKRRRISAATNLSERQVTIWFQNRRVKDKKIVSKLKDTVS
Experiment [27] concerns the target PROP1 (Homo sapiens, UniProt O75360 56-141).
Experiment [28] deals with PROP1 (Homo sapiens, UniProt O75360 56-141, R99H).
Sequence of PROP1 (Homo sapiens, UniProt O75360 56-141, R99H) (O75360 56-141 R99H): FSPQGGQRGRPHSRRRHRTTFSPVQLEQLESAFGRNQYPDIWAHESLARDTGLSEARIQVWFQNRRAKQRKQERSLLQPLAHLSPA
Experiment [29] deals with HOXD13 (Homo sapiens, UniProt P35453 263-343, T313A).
Sequence of HOXD13 (Homo sapiens, UniProt P35453 263-343, T313A) (P35453 263-343 T313A): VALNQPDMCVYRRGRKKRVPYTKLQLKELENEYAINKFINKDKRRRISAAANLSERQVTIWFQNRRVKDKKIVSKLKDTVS
In experiment [30] the target is PROP1 (Homo sapiens, UniProt O75360 56-141, F88S).
Sequence of PROP1 (Homo sapiens, UniProt O75360 56-141, F88S) (O75360 56-141 F88S): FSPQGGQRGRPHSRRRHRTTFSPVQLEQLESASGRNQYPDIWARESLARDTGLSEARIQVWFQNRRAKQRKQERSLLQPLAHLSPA
Experiment [31] concerns the target HOXB6 (Homo sapiens, UniProt P17509 132-218, K202E).
Experiment [32] deals with HOXA2 (Homo sapiens, UniProt O43364 129-215, R185T).
Sequence of HOXA2 (Homo sapiens, UniProt O43364 129-215, R185T) (O43364 129-215 R185T): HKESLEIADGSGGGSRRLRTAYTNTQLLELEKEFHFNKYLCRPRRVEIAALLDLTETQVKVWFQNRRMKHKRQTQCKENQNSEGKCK
The target in experiment [33] is HOXA2 (Homo sapiens, UniProt O43364 129-215, R185K).
Sequence of HOXA2 (Homo sapiens, UniProt O43364 129-215, R185K) (O43364 129-215 R185K): as the sequence (O43364 129-215 R185T) above, with T57K counted along it
The target in experiment [34] is HOXA2 (Homo sapiens, UniProt O43364 129-215, Y150S).
Sequence of HOXA2 (Homo sapiens, UniProt O43364 129-215, Y150S) (O43364 129-215 Y150S): as the sequence (O43364 129-215 R185T) above, with Y22S, T57R counted along it
Experiment [35] concerns the target HOXA2 (Homo sapiens, UniProt O43364 129-215).

Sequence of HOXC9 (Homo sapiens, UniProt P31274 178-260) (P31274 178-260): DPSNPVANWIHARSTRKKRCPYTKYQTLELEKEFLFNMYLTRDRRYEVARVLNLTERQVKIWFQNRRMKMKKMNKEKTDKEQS
Sequence of HOXC9 (Homo sapiens, UniProt P31274 178-260, K195R) (P31274 178-260 K195R): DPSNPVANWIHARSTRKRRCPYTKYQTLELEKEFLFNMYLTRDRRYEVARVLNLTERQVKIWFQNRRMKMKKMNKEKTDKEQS
Sequence of HOXC9 (Homo sapiens, UniProt P31274 178-260, R222W) (P31274 178-260 R222W): as the sequence (P31274 178-260) above, with R45W counted along it
Sequence of HOXC9 (Homo sapiens, UniProt P31274 178-260, R193K) (P31274 178-260 R193K): as the sequence (P31274 178-260) above, with R16K counted along it
Sequence of ALX4 (Homo sapiens, UniProt Q9H161 200-286) (Q9H161 200-286): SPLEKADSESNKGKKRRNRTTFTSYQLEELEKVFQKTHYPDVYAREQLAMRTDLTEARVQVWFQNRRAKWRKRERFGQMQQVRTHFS
Sequence of ALX4 (Homo sapiens, UniProt Q9H161 200-286, Q225E) (Q9H161 200-286 Q225E): as the sequence (Q9H161 200-286) above, with Q26E counted along it
Sequence of HOXA4 (Homo sapiens, UniProt Q00056 201-287) (Q00056 201-287): as the sequence (Q00056 201-287 W262R) above, with R62W counted along it
Sequence of ALX1 (Homo sapiens, UniProt Q15699 118-204, L144V) (Q15699 118-204 L144V): as the sequence (Q15699 118-204 L144R) above, with R27V counted along it
Sequence of HOXA2 (Homo sapiens, UniProt O43364 129-215) (O43364 129-215): as the sequence (O43364 129-215 R185T) above, with T57R counted along it
Sequence of ALX3 (Homo sapiens, UniProt O95076 139-225, L168V) (O95076 139-225 L168V): as the sequence (O95076 139-225) above, with L30V counted along it
Sequence of HOXC10 (Homo sapiens, UniProt Q9NYD6 254-340) (Q9NYD6 254-340): as the sequence (Q9NYD6 254-340 K271E) above, with E18K counted along it
Sequence of PROP1 (Homo sapiens, UniProt O75360 56-141) (O75360 56-141): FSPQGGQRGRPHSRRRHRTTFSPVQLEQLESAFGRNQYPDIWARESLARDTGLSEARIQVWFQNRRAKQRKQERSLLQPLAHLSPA
Sequence of MSX2 (Homo sapiens, UniProt P35548 130-214, F161Y) (P35548 130-214 F161Y): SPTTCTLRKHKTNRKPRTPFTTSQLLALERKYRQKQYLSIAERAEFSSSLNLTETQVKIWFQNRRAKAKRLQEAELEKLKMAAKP
Sequence of ALX3 (Homo sapiens, UniProt O95076 139-225, N203Q) (O95076 139-225 N203Q): as the sequence (O95076 139-225) above, with N65Q counted along it
Sequence of HOXB6 (Homo sapiens, UniProt P17509 132-218, K202E) (P17509 132-218 K202E): as the sequence (P17509 132-218) above, with K71E counted along it
Sequence of ALX3 (Homo sapiens, UniProt O95076 139-225, N203S) (O95076 139-225 N203S): as the sequence (O95076 139-225) above, with N65S counted along it
Sequence of ALX3 (Homo sapiens, UniProt O95076 139-225, L168Q) (O95076 139-225 L168Q): as the sequence (O95076 139-225) above, with L30Q counted along it
Sequence of MSX2 (Homo sapiens, UniProt P35548 130-214) (P35548 130-214): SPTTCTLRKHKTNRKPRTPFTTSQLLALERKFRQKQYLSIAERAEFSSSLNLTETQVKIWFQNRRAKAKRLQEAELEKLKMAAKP

Take GACCTCGC: the binding signal with HOXC9 [1] was 9.59 upbm affinity estimate (log intensity, higher = more binding, comparable within an allelic series); with HOXC10 [2], 10 upbm affinity estimate (log intensity, higher = more binding, comparable within an allelic series); in the experiment with HOXC9 [3], 9.54 upbm affinity estimate (log intensity, higher = more binding, comparable within an allelic series); with HOXC9 [4] it was 9.57 upbm affinity estimate (log intensity, higher = more binding, comparable within an allelic series); with HOXC10 [5] it was 9.99 upbm affinity estimate (log intensity, higher = more binding, comparable within an allelic series); in the experiment with HOXC9 [6], 9.76 upbm affinity estimate (log intensity, higher = more binding, comparable within an allelic series).
Take AGCAGCCC: the binding signal was 9.76 upbm affinity estimate (log intensity, higher = more binding, comparable within an allelic series) with HOXC9 [1]; 8.64 upbm affinity estimate (log intensity, higher = more binding, comparable within an allelic series) in the experiment with HOXA7 [7]; 9.83 upbm affinity estimate (log intensity, higher = more binding, comparable within an allelic series) with HOXC9 [3]; 7.76 upbm affinity estimate (log intensity, higher = more binding, comparable within an allelic series) in the experiment with ALX3 [8]; 9.78 upbm affinity estimate (log intensity, higher = more binding, comparable within an allelic series) in the experiment with HOXC9 [4]; 7.62 upbm affinity estimate (log intensity, higher = more binding, comparable within an allelic series) in the experiment with ALX3 [9]. The binding signal with ALX3 [10] is 7.67 upbm affinity estimate (log intensity, higher = more binding, comparable within an allelic series); with HOXC9 [6], 9.61 upbm affinity estimate (log intensity, higher = more binding, comparable within an allelic series); with ALX3 [11], 7.75 upbm affinity estimate (log intensity, higher = more binding, comparable within an allelic series); with HOXA7 [12], 8.34 upbm affinity estimate (log intensity, higher = more binding, comparable within an allelic series); with ALX3 [13] it was 7.72 upbm affinity estimate (log intensity, higher = more binding, comparable within an allelic series).
In the case of ATATAACG, the binding signal with HOXA4 [14] is 10.4 upbm affinity estimate (log intensity, higher = more binding, comparable within an allelic series); with HOXA4 [15] it was 11.4 upbm affinity estimate (log intensity, higher = more binding, comparable within an allelic series); in the experiment with HOXB6 [16] it was 10.7 upbm affinity estimate (log intensity, higher = more binding, comparable within an allelic series).
CCAGTGGG: the binding signal was 9.58 upbm affinity estimate (log intensity, higher = more binding, comparable within an allelic series) in the experiment with HOXC9 [1]; 8.11 upbm affinity estimate (log intensity, higher = more binding, comparable within an allelic series) with ALX4 [17]; 8.16 upbm affinity estimate (log intensity, higher = more binding, comparable within an allelic series) with ALX4 [18]; 9.54 upbm affinity estimate (log intensity, higher = more binding, comparable within an allelic series) with HOXC9 [3]; 6.51 upbm affinity estimate (log intensity, higher = more binding, comparable within an allelic series) with ALX1 [19]; 9.48 upbm affinity estimate (log intensity, higher = more binding, comparable within an allelic series) in the experiment with HOXC9 [4]. For the same sequence, the binding signal in the experiment with ALX1 [20] is 6.46 upbm affinity estimate (log intensity, higher = more binding, comparable within an allelic series); with HOXC9 [6], 9.57 upbm affinity estimate (log intensity, higher = more binding, comparable within an allelic series); with ALX1 [21], 6.33 upbm affinity estimate (log intensity, higher = more binding, comparable within an allelic series).
Consider CGCGGTGC, for which the binding signal with HOXC9 [1] was 9.77 upbm affinity estimate (log intensity, higher = more binding, comparable within an allelic series); with ALX4 [17], 8.05 upbm affinity estimate (log intensity, higher = more binding, comparable within an allelic series); with ALX4 [18], 8.13 upbm affinity estimate (log intensity, higher = more binding, comparable within an allelic series); in the experiment with HOXC9 [3], 9.77 upbm affinity estimate (log intensity, higher = more binding, comparable within an allelic series); with MSX2 [22], 9.6 upbm affinity estimate (log intensity, higher = more binding, comparable within an allelic series); with HOXC9 [4], 9.76 upbm affinity estimate (log intensity, higher = more binding, comparable within an allelic series). Also, the binding signal is 9.52 upbm affinity estimate (log intensity, higher = more binding, comparable within an allelic series) with MSX2 [23]; 9.74 upbm affinity estimate (log intensity, higher = more binding, comparable within an allelic series) in the experiment with HOXC9 [6]; 9.68 upbm affinity estimate (log intensity, higher = more binding, comparable within an allelic series) in the experiment with MSX2 [24].
Take TCCAGGGA: the binding signal in the experiment with HOXC9 [1] is 9.73 upbm affinity estimate (log intensity, higher = more binding, comparable within an allelic series); with NKX2-6, 9.47 upbm affinity estimate (log intensity, higher = more binding, comparable within an allelic series); with HOXC9 [3] it was 9.67 upbm affinity estimate (log intensity, higher = more binding, comparable within an allelic series); with HOXC9 [4] it was 9.68 upbm affinity estimate (log intensity, higher = more binding, comparable within an allelic series); in the experiment with HOXC9 [6], 9.68 upbm affinity estimate (log intensity, higher = more binding, comparable within an allelic series).
On to CTGCATAA, for which the binding signal with HOXC9 [1] is 11.2 upbm affinity estimate (log intensity, higher = more binding, comparable within an allelic series); in the experiment with HOXC9 [3], 11.1 upbm affinity estimate (log intensity, higher = more binding, comparable within an allelic series); in the experiment with HOXC9 [4], 11.2 upbm affinity estimate (log intensity, higher = more binding, comparable within an allelic series).
On to AGCCGTGG, for which the binding signal with HOXC9 [1] was 9.64 upbm affinity estimate (log intensity, higher = more binding, comparable within an allelic series); with HOXC9 [3] it was 9.68 upbm affinity estimate (log intensity, higher = more binding, comparable within an allelic series); with HOXD13 [25] it was 9.67 upbm affinity estimate (log intensity, higher = more binding, comparable within an allelic series); with HOXC9 [4], 9.58 upbm affinity estimate (log intensity, higher = more binding, comparable within an allelic series); in the experiment with HOXD13 [26], 9.7 upbm affinity estimate (log intensity, higher = more binding, comparable within an allelic series); with PROP1 [27], 6.79 upbm affinity estimate (log intensity, higher = more binding, comparable within an allelic series). Also, the binding signal with PROP1 [28] is 6.82 upbm affinity estimate (log intensity, higher = more binding, comparable within an allelic series); in the experiment with HOXD13 [29] it was 9.83 upbm affinity estimate (log intensity, higher = more binding, comparable within an allelic series); with HOXC9 [6], 9.77 upbm affinity estimate (log intensity, higher = more binding, comparable within an allelic series); with PROP1 [30], 6.72 upbm affinity estimate (log intensity, higher = more binding, comparable within an allelic series).
With GAGGGTCC, the binding signal was 9.32 upbm affinity estimate (log intensity, higher = more binding, comparable within an allelic series) with HOXC9 [1]; 8.91 upbm affinity estimate (log intensity, higher = more binding, comparable within an allelic series) in the experiment with HOXB6 [31]; 9.31 upbm affinity estimate (log intensity, higher = more binding, comparable within an allelic series) with HOXC9 [3]; 9.32 upbm affinity estimate (log intensity, higher = more binding, comparable within an allelic series) with HOXC9 [4]; 9.63 upbm affinity estimate (log intensity, higher = more binding, comparable within an allelic series) with HOXC9 [6]; 8.74 upbm affinity estimate (log intensity, higher = more binding, comparable within an allelic series) with HOXB6 [16].
For the sequence CACGCGGG, the binding signal with HOXC9 [1] was 9.44 upbm affinity estimate (log intensity, higher = more binding, comparable within an allelic series); in the experiment with HOXA2 [32], 7.04 upbm affinity estimate (log intensity, higher = more binding, comparable within an allelic series); with HOXC9 [3] it was 9.53 upbm affinity estimate (log intensity, higher = more binding, comparable within an allelic series); with HOXC9 [4], 9.49 upbm affinity estimate (log intensity, higher = more binding, comparable within an allelic series); with HOXA2 [33] it was 10.2 upbm affinity estimate (log intensity, higher = more binding, comparable within an allelic series); with HOXC9 [6], 9.63 upbm affinity estimate (log intensity, higher = more binding, comparable within an allelic series). Moreover, the binding signal in the experiment with HOXA2 [34] is 10.4 upbm affinity estimate (log intensity, higher = more binding, comparable within an allelic series); with HOXA2 [35], 7.18 upbm affinity estimate (log intensity, higher = more binding, comparable within an allelic series).
